According to ChEMBL document CHEMBL3988442, “University of Dundee, Small-Polar-MMV Screening Library” (2021):
About 13,000 (27%) of roughly 48,000 compounds showed an effect of 50% or more. The list shows a part of the results.

What follows are compounds tested on Wolbachia pipientis (assay: Anti-Wolbachia Cell-Based Screen). Conditions: 5 µM.
Format: functional
Parameters: scale not given: in the data most compounds retested in dose-response had high values

Structure (SMILES) | Percent Effect
CN(Cc1ccco1)C(=O)C1CSCN1C(=O)C1CCC1 (stereo not drawn) | 111.9%
CS(=O)(=O)N1CCC(C(=O)N2CCC(Cn3cccn3)CC2)CC1 | -10.97%
Cc1ncc2c(n1)CN(Cc1nc(-c3cccs3)no1)CC2 | 104.1%
Cc1ccc(NC2CCN(C(=O)COC3CCCCC3)CC2)nn1 | 112.2%
COCC(=O)N1CCC(=O)N(C2CCCC2)Cc2ccccc21 | 125.1%
Cc1cccc(N2CCC(N3CCCC4(CNC(=O)O4)C3)CC2)c1C (stereo not drawn) | -4.7%
COCc1ncn2c1CN(S(=O)(=O)c1cccc(OC)c1)CC2 | 5.522%
Cc1nc(CO[C@H]2CN(C(=O)c3cnoc3C)[C@@H]3COC[C@H]23)cs1.O=C(O)C(F)(F)F | -46.26%
Cc1ccccc1[C@@H]1CN(CCOCCO)C[C@H]1C(=O)O | -28.11%
CC(=O)N1CCN(Cc2csc(-c3cnn(C)c3)n2)CC1 | -2.698%
Cc1nc2cc(-c3nccn3C)nn2c(N2CCCC(CO)C2)c1C (stereo not drawn) | 68.35%
CCn1cc(CN2CCN(C(=O)N3CCOCC3)CC2)cn1 | 3.548%
Cc1nn(C)c2nc(N3CCC(C(O)c4nccn4C)CC3)sc12 (stereo not drawn) | -3.971%
CC(NC(=O)NCCNc1ccccn1)c1cccs1 (stereo not drawn) | 84.24%
Cc1cc(CNC2CCCN(c3cccnn3)C2)no1 (stereo not drawn) | 3.501%
O=C(CCn1cc(Cl)cn1)Nc1nncs1 | -12.52%
CN(C)C(C(=O)NCCSc1ncn[nH]1)c1cccc(F)c1 (stereo not drawn) | -5.881%

Structure (SMILES) | Percent Effect
CC(C)NC1CCc2[nH]c(=O)ccc2C1.O=C(O)C(F)(F)F (stereo not drawn) | 105.5%
CCC(C)c1ccc(NC(=O)C2CCN(C(=O)N(C)C)CC2)cc1 (stereo not drawn) | -1.822%
NC(=O)CC1CCCCN1C(=O)c1ccc2cc[nH]c2c1 (stereo not drawn) | -8.838%
CCOc1ccc(NC(=O)N2CCOC(C(N)=O)C2)cc1C (stereo not drawn) | 95.69%
COc1ccc(CNC(C)c2cnc3cc(C)nn3c2C)cc1 (stereo not drawn) | 8.81%
Cc1noc(C)c1S(=O)(=O)N(C)Cc1nn(C)c(Cl)c1Cl | -15.6%
CN1[C@H]2CC[C@@H]1CN(C(=O)c1nnc3n1CCCCC3)CC2 | -0.7264%
Cc1cccc(C)c1OCCNC(=O)NC(C)c1nncn1C (stereo not drawn) | 5.116%
O=C(O)C(F)(F)F.O=C(O)C(F)(F)F.c1ccc(COC[C@H]2CC[C@H]3[C@H](CCN3c3ncccn3)O2)nc1 | -2.736%
Cl.Cl.OC(CN1CCN(Cc2cccc(F)c2)CC1)C1CC1 (stereo not drawn) | -1.915%
Cc1nnc2n1CCN(CC(=O)NC(C)c1cccc3ccccc13)C2 (stereo not drawn) | -6.251%
Cc1cnn(CC2CN(CC(=O)NCc3ccccn3)CCO2)c1 (stereo not drawn) | -0.3283%
COc1ncnc(N)c1CNCCOc1ccccc1Cl | -0.9521%
CS(=O)(=O)NCC(=O)N[C@H]1CN(CC2CC2)C[C@@H]1c1ccccc1 | 5.176%
COc1ccc(-c2nccn2C[C@@H]2CCCN3CCCC[C@H]23)cc1 | -24.08%
CN(C)CCNC(=O)c1ccc(OC2CCN(S(C)(=O)=O)CC2)c(Cl)c1 | -4.841%
